From PubChem
Rango release inh = qHTS Assay for Inhibitors of RanGTP induced Rango (Ran-regulated importin-beta cargo) - Importin beta complex dissociation. Snurportin-1 (Homo sapiens) + GTP-binding nuclear protein Ran (Homo sapiens) + Importin …. Biochemical FRET Rango-importin beta, RanGTP-induced dissociation. Potency, µM (titrated, usually from 46.1 µM), without a hit: top-dose activity change, negative = inhibition. actives 0.071% (n = 340,000). AID 540253, 2011; further: potency means the concentration at half of the fitted maximal effect; % of control where 0% means no effect; nearly all actives have a fitted effect of over 45% in size
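Two FRET readings bracket the reaction: one 5 min after compound meets Rango–importin beta, another 45 min after RanGTP-RCC1 (0.6 uM Ran, 0.2 uM RCC1, 2 mM GTP) is added. Only the second defines inhibition.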
KCNH2 3.1 inh = qHTS for Inhibitors of KCHN2 3.1: Mutant qHTS | actives 0.95% (n = 340,000) | activity change, % (tested at about 1.8 µM) | AID 720553, 2013 | U2OS KCNH2 3.1, thallium flux FluxOr; hits give low values;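 active means maximum activity change below -70%; inconclusive means maximum activity change from -70% to -50%; inactive means maximum activity change above -50%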;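 further: thallium influx rate constant from kinetic fluorescence after stimulation buffer; on the % scale 0 is the no-effect control and ±100 the full control effect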
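Steps: virus added to U2OS suspension (4 h, RT, dark); medium with 10% FBS added, cells plated, 37 C overnight; FluxOr/Red40 loading buffer 45 min RT; stimulation buffer, 2 min kinetic read; rate constant normalized.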
Rango complex inh = qHTS Assay for Inhibitors of Rango (Ran-regulated importin-beta cargo) - Importin beta complex formation; actives 0.031% (n = 340,000); Rango CFP/YFP FRET sensor + importin beta, 45 min; Potency, µM (series often up to 92.2 µM), without a hit: at the highest dose inhibition of complex formation; Importin subunit beta-1 (Homo sapiens), Q14974;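 further: potency means the concentration at half of the fitted maximal effect; 0% = DMSO wells and 100% = buffer wells lacking importin beta; nearly all actives have a fitted effect of over 15% in size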
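Inhibition scored from the CFP 486 nm/YFP 530 nm FRET ratio 45 min after adding 0.125 microM importin beta to 50 nM Rango biosensor preincubated 5 min with compound (room temperature, PBS with DTT, Tween-20, BSA). No-importin wells as positive control.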
CCT chaperon mod = High-Throughput Screening for Modulators of Cytosolic Chaperonin Activity; actives 0.3% (n = 360,000); activity change, % (concentration not given with the values), hits read low; AID 651819, 2012; purified chaperonin ATPase assay, HTRF ADP detection, 30 min; in the data active means activity change below about -30%; further: on the % scale 0 is the no-effect control and ±100 the full control effect
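Enzyme 40 or 20 nM (batch-dependent) in Tris pH 7.4/KCl/MgCl2/DTT; cpd 76 uM single point; ATP 10 uM; 30 min 37 °C; Transcreener ADP HTRF detection, 30 min RT; ratio 665/615.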
MmCpn inh = Inhibitors of TCP-1 ring complex (TRiC) of Methanococcus maripaludis (MmCpn): qHTS | Chaperonin Mm-Cpn (Methanococcus maripaludis) | purified Mm-Cpn ATPase, ADP Transcreener TR-FRET | Potency, µM (doses to about 76.9 µM), for inactives: at the top dose activity, negative = inhibition, hits mostly inhibitors | actives 0.031% (n = 330,000) | AID 504842, 2011; active means well fitted inhibition curve with a large enough effect; inconclusive means small, poorly fitted or top-dose-only effect; further: potency means the concentration at half of the fitted maximal effect; on the % scale 0 is the no-effect control and ±100 the full control effect; nearly all actives have a fitted effect of over 80% in size
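ATP (10 uM final) was added to archaeal chaperonin (25 nM final) after 10 min exposure to test compound at 37°C; after 30 min further incubation, ADP was detected by competitive TR-FRET.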
KCNH2 WT inh = qHTS for Inhibitors of KCHN2 3.1: Wildtype qHTS | Voltage-gated inwardly rectifying potassium channel KCNH2 (Homo sapiens), Q12809 | U2OS, BacMam KCNH2, thallium flux FluxOr; hits give low values | activity change, % at 1.84 µM | actives 0.37% (n = 340,000) | AID 720551, 2013;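 active means maximum activity change below -70%; inconclusive means maximum activity change between -70% and -50%; inactive means maximum activity change above -50%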; further: on the % scale 0 is the no-effect control and ±100 the full control effect
Target sequence (Q12809 whole entry, looked up): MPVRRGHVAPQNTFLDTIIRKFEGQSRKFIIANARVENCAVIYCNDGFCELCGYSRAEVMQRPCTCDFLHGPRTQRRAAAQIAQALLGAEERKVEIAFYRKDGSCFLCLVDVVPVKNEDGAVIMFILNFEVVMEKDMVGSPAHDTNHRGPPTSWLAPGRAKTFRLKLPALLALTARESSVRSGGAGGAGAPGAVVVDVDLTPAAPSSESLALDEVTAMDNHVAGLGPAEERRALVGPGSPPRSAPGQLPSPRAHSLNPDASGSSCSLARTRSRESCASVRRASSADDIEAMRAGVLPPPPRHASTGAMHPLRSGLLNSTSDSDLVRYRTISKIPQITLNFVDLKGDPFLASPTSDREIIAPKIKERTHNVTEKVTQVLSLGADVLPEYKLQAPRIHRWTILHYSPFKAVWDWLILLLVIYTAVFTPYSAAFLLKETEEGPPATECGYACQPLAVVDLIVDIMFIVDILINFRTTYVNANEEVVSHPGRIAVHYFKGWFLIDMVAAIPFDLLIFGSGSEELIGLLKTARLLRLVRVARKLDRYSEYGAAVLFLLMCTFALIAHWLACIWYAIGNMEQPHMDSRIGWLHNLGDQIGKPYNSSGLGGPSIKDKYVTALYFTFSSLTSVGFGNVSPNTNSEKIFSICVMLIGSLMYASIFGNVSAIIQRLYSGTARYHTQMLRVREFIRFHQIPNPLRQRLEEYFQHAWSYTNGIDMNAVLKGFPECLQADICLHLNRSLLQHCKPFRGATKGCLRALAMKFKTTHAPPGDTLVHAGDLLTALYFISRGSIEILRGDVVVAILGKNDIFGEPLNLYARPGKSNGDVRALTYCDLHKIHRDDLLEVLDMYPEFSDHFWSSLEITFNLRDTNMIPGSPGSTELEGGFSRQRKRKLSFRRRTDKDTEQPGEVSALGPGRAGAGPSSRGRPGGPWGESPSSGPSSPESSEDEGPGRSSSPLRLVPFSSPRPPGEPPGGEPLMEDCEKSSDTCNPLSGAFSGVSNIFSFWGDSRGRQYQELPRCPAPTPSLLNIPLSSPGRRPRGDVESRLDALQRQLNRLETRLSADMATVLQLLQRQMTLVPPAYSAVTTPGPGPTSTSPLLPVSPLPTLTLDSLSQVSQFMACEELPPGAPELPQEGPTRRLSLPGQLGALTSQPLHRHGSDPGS
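U2OS cells were transduced with wild-type KCNH2 virus (2.03 x 10^8 / mL) for 4 h at room temperature, then cultured overnight at 37 C. Thallium flux was read with FluxOr dye. Rate constants were normalized to DMSO controls.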
* = called active by the depositor. The list is not random: actives were taken first. Their share in the collection is about 1.4%. Unless noted, the call rests on the fitted dose curve.

How did O=C(c1ccccc1F)N1CCN(c2ccc([N+](=O)[O-])c3cccnc23)CC1 do in these assays?
Rango release inh: -7%; KCNH2 3.1 inh: -3; Rango complex inh: -2%; CCT chaperon mod: 1; MmCpn inh: 0%; KCNH2 WT inh: -243*

Results for COc1ccc(C(=O)C2CCCN(Cc3cccn3-c3ccccn3)C2)c(OC)c1 (centres undefined) ?
Rango release inh: -1%; KCNH2 3.1 inh: -91*; Rango complex inh: 8%; CCT chaperon mod: 1; MmCpn inh: -5%; KCNH2 WT inh: -48

How did Cc1ccc(C(=O)NC2CC3CCCC(C2)N3C(=S)NCc2ccco2)cc1 (centres undefined) do in these assays?
Rango release inh: -12%; KCNH2 3.1 inh: -4; Rango complex inh: inconclusive; CCT chaperon mod: -2; MmCpn inh: 1%; KCNH2 WT inh: 0

How did CSCCC(NC(=O)c1ccccc1Br)C(=O)N1CCCCCCC1 (centres undefined) do in these assays?
Rango release inh: 8%; KCNH2 3.1 inh: -1; Rango complex inh: -3%; CCT chaperon mod: -3; MmCpn inh: 0%; KCNH2 WT inh: 6

What do the screens show for `CC1(C)Cc2c(cnn2-c2ccccc2)C(NC(=O)c2ccoc2)C1` (centres undefined)?
Rango release inh: -10%; KCNH2 3.1 inh: -41; Rango complex inh: 0%; CCT chaperon mod: -3; MmCpn inh: -1%; KCNH2 WT inh: inconclusive

Results for CCCCn1c2c(c(=O)n(C)c1=O)C(c1ccc(OC)cc1)N1CCCCCC1=N2 (centres undefined) ?
Rango release inh: -3%; KCNH2 3.1 inh: -75*; Rango complex inh: -2%; CCT chaperon mod: 0; MmCpn inh: -1%; KCNH2 WT inh: -5

How did COc1cc(OC)c(C2=Nc3ccc(Br)cc3C(c3ccccc3)N2CC(=O)NN)cc1OC (centres undefined) do in these assays?
Rango release inh: -4%; KCNH2 3.1 inh: 2; Rango complex inh: 4%; CCT chaperon mod: -1; MmCpn inh: 1%; KCNH2 WT inh: -1

Results for COc1cc(-c2nc3ccc(C)cn3c2NCc2ccccc2)ccc1-c1cccc(Cl)c1 ?
Rango release inh: inconclusive; KCNH2 3.1 inh: -49; Rango complex inh: inconclusive; CCT chaperon mod: -1; MmCpn inh: -2%; KCNH2 WT inh: 13

Results for O=C(Nc1c(C(=O)N2CCN(c3ccccn3)CC2)oc2ccccc12)c1ccc([N+](=O)[O-])cc1 ?
Rango release inh: -1%; KCNH2 3.1 inh: -105*; Rango complex inh: -1%; CCT chaperon mod: -1; MmCpn inh: -3%; KCNH2 WT inh: inconclusive

How did CC1CCCCN1S(=O)(=O)c1ccc(C(=O)Nc2sccc2C(N)=O)cc1 (centres undefined) do in these assays?
Rango release inh: 0%; KCNH2 3.1 inh: -96*; Rango complex inh: -1%; CCT chaperon mod: -1; MmCpn inh: -4%; KCNH2 WT inh: -22

What do the screens show for `COc1cc2ccccc2cc1C(=O)N/N=C/c1cccnc1`?
Rango release inh: -3%; KCNH2 3.1 inh: 7; Rango complex inh: 0%; CCT chaperon mod: -35*; MmCpn inh: -10%; KCNH2 WT inh: 31

Results for O=P(OC1CCCCC1)(OC1CCCCC1)C(O)c1ccccc1 (centres undefined) ?
Rango release inh: -1%; KCNH2 3.1 inh: -22; Rango complex inh: 3%; CCT chaperon mod: -4; MmCpn inh: 0%; KCNH2 WT inh: 1

How did Cc1cc(=O)oc2c(CN3CCCC3)c(O)c(Cl)cc12 do in these assays?
Rango release inh: 15µM*; KCNH2 3.1 inh: 2; Rango complex inh: inconclusive; CCT chaperon mod: -1; MmCpn inh: -14%; KCNH2 WT inh: 2

How did CCOC(=O)C1(CCOc2ccccc2)CCN(Cc2cccc(OC)c2OC)CC1 do in these assays?
Rango release inh: inconclusive; KCNH2 3.1 inh: -37; Rango complex inh: inconclusive; CCT chaperon mod: -1; MmCpn inh: 1%; KCNH2 WT inh: 7

Results for O=C1CCN(CCc2ccccc2)CCN1[C@H](COc1ccccc1)Cc1ccccc1 ?
Rango release inh: 1%; KCNH2 3.1 inh: -100*; Rango complex inh: 0%; CCT chaperon mod: 0; MmCpn inh: -6%; KCNH2 WT inh: -257*

What do the screens show for `COC(=O)C(C)NC(=O)CNS(=O)(=O)c1ccc(F)cc1` (centres undefined)?
Rango release inh: 10%; KCNH2 3.1 inh: -7; Rango complex inh: -2%; CCT chaperon mod: 0; MmCpn inh: 0%; KCNH2 WT inh: -6

Results for OC(COc1ccc(Br)cc1)CN1CCC(Cc2ccccc2)CC1 (centres undefined) ?
Rango release inh: 7%; KCNH2 3.1 inh: -104*; Rango complex inh: -1%; CCT chaperon mod: -2; MmCpn inh: -2%; KCNH2 WT inh: -117*

What do the screens show for `CN1CCN(C(=O)C2CCCN(S(=O)(=O)c3ccc(Cl)cc3)C2)CC1` (centres undefined)?
Rango release inh: -1%; KCNH2 3.1 inh: 13; Rango complex inh: 0%; CCT chaperon mod: 0; MmCpn inh: 0%; KCNH2 WT inh: 17

How did CCCCNC(=O)CCCCCNS(=O)(=O)c1ccc(Br)cc1 do in these assays?
Rango release inh: 32%; KCNH2 3.1 inh: 7; Rango complex inh: inconclusive; CCT chaperon mod: -1; MmCpn inh: 2%; KCNH2 WT inh: 5

What do the screens show for `CCOc1ccc(/C=N/NC(=O)c2[nH]ncc2Br)c(O)c1`?
Rango release inh: inconclusive; KCNH2 3.1 inh: -77*; Rango complex inh: inconclusive; CCT chaperon mod: 0; MmCpn inh: 4%; KCNH2 WT inh: 0

Results for COCCOC(=O)C1=C(C)NC(=O)NC1c1cccs1 (centres undefined) ?
Rango release inh: -20%; KCNH2 3.1 inh: 0; Rango complex inh: 1%; CCT chaperon mod: 0; MmCpn inh: 2%; KCNH2 WT inh: 11

What do the screens show for `CN1CCN(CC(O)COC(c2ccc(Cl)cc2)c2ccc(Cl)cc2)CC1` (centres undefined)?
Rango release inh: -7%; KCNH2 3.1 inh: -94*; Rango complex inh: inconclusive; CCT chaperon mod: 2; MmCpn inh: -1%; KCNH2 WT inh: 9
